Some test systems named below: SK-MEL-2 melanoma; EKVX NSCLC; SN12C renal; UO-31 renal; TK-10 renal; ACHN renal; CAKI-1 renal; A498 renal; CCRF-CEM leukemia; MOLT-4 leukemia.
Assay in all cases: NCI-60 one-dose screen, 48 h (100 = growth as untreated, 0 = no growth, -100 = all killed)
Common to all, as to settings: 10 µM unless noted

The text below walks through data of PubChem BioAssay (NCI).

Molecules are shown by their SMILES. About 83,000 compounds went through this panel and 20% of them were active in at least one assay; those are over-represented in the sample as a whole.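 Step 1: grow cells in 96-well plates. Step 2: add test compound at a single concentration. Step 3: incubate 48 h. Step 4: record percent growth.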 Values without a mark were called inactive. Activity calls are given as the source filed them. How the source made its calls: active means growth percent below 10; inactive means the rest.

In the case of `C#CCn1c2c(c3ccccc31)C[C@]1(C)[C@H]3CC[C@@H]4[C@@H]5C(=CCC[C@H]5C(=C)C)CC[C@@]4(C)[C@]3(C)CC[C@H]1C2(C)C`, the growth was 104% with SK-MEL-2 melanoma; 99.2% in the assay on EKVX NSCLC; 95.6% with SN12C renal; 77.1% in the assay with UO-31 renal; 122% in the assay on TK-10 renal; 99.2% in the assay with ACHN renal. The growth in the assay on CAKI-1 renal is 80.1%; with A498 renal it was 111%; in the assay with CCRF-CEM leukemia, 114%; in the assay with MOLT-4 leukemia it was 99.9%.

With `COc1ccc(-c2n[nH]nc2-c2cc3ccccc3s2)cc1O`, the growth is 32.3% in the assay on SK-MEL-2 melanoma; 41.9% in the assay on EKVX NSCLC; 32.4% in the assay with SN12C renal; 40.5% in the assay with UO-31 renal; 57% in the assay with TK-10 renal; 44.4% in the assay with ACHN renal. Moreover, the growth in the assay on CAKI-1 renal was 38.9%; with A498 renal, 1.86% (active); in the assay on CCRF-CEM leukemia, 16%; with MOLT-4 leukemia, 15.1%.

As for `CCc1ccccc1NC(=O)c1sc2nc3c(cc2c1N)CCCC3`, the growth with SK-MEL-2 melanoma was 31.8%; in the assay on EKVX NSCLC, 72.9%; in the assay on SN12C renal it was 34.9%; in the assay on UO-31 renal, 48.9%; in the assay on TK-10 renal, 59.5%; in the assay on ACHN renal it was 48.2%. Also, the growth in the assay with CAKI-1 renal is 45.6%; in the assay with A498 renal it was 6.65% (active); in the assay with CCRF-CEM leukemia, 18.3%; with MOLT-4 leukemia it was 25.4%.

As for `N#C/C(=C\c1ccc(-c2cccc(C(F)(F)F)c2)o1)c1nc(-c2ccco2)cs1`, the growth in the assay on SK-MEL-2 melanoma is 103%; in the assay with EKVX NSCLC it was 43%; in the assay with SN12C renal, 89.2%; in the assay on UO-31 renal, 62.8%; with TK-10 renal, 49.1%; in the assay on ACHN renal, 87.2%. For the same compound, the growth was 87.1% in the assay with CAKI-1 renal, 104% in the assay on A498 renal, 93.7% in the assay on CCRF-CEM leukemia and 93% in the assay with MOLT-4 leukemia.

Turning to `CN1CCN(c2ccc3nc(-c4[nH]ncc4Nc4ncnc5[nH]ccc45)[nH]c3c2)CC1`, the growth in the assay with SK-MEL-2 melanoma is -27.8% (active); in the assay on EKVX NSCLC, 2.05% (active); with SN12C renal, 2.59% (active); in the assay on UO-31 renal it was -9.13% (active); with TK-10 renal, -9.08% (active); with ACHN renal, 0.294% (active). Moreover, the growth was 1.7% (active) in the assay with CAKI-1 renal, -45.7% (active) in the assay with A498 renal, 4.45% (active) in the assay with CCRF-CEM leukemia and -13.6% (active) in the assay on MOLT-4 leukemia.

With `CCN1CCN(C(=O)[C@@]2(C)CC[C@]3(C)CC[C@]4(C)C(=CC(=O)[C@@H]5[C@@]6(C)CC[C@H](OC7C[C@@H](O)[C@@H](O)C(C)O7)C(C)(C)[C@@H]6CC[C@]54C)[C@@H]3C2)CC1` (stereo not given in full), the growth was 105% with SK-MEL-2 melanoma; 80.4% in the assay on EKVX NSCLC; -64.7% (active) in the assay with SN12C renal; -80.8% (active) in the assay with UO-31 renal; 136% with TK-10 renal; 79.5% in the assay on ACHN renal. The growth with CAKI-1 renal is 89.4%; in the assay with A498 renal, 95.5%; in the assay with CCRF-CEM leukemia, 0.503% (active); with MOLT-4 leukemia it was 0.754% (active).

With `O=S(=O)(NCCNc1cc(-c2cn(-c3ccccc3)nc2-c2cccc(O)c2)ccn1)c1ccc(F)cc1`, the growth was 22.2% in the assay on SK-MEL-2 melanoma; 56.1% with EKVX NSCLC; 44.2% in the assay with SN12C renal; 20.1% in the assay on UO-31 renal; 46.2% in the assay with TK-10 renal; 27.3% in the assay on ACHN renal. Also, the growth is 37.1% in the assay with CAKI-1 renal, 36.2% in the assay on A498 renal, 5.95% (active) in the assay with CCRF-CEM leukemia and 4.37% (active) with MOLT-4 leukemia.

For the compound `COC1=C(Br)C(=O)C(OC)=C(Br)C1=O`, the growth in the assay with SK-MEL-2 melanoma is 119%; in the assay with EKVX NSCLC, 105%; with SN12C renal, 95.2%; in the assay with UO-31 renal it was 93.3%; in the assay on TK-10 renal, 95.7%; with ACHN renal it was 104%. Moreover, the growth with CAKI-1 renal was 98.9%; with A498 renal, 128%; with CCRF-CEM leukemia, -12.3% (active); in the assay with MOLT-4 leukemia, 26.4%.

For `NC1=NN(c2ccccc2)C(=O)/C1=C/c1ccc(Cl)cc1`, the growth with SK-MEL-2 melanoma is 96.2%; with EKVX NSCLC it was 96%; in the assay with SN12C renal it was 94.6%; in the assay with UO-31 renal, 78.3%; in the assay on TK-10 renal it was 91.2%; in the assay on ACHN renal, 93.9%. Besides, the growth in the assay on CAKI-1 renal was 97%; in the assay with A498 renal, 99.7%; in the assay on CCRF-CEM leukemia it was 101%; in the assay with MOLT-4 leukemia, 102%.

As to `O=[N+]([O-])c1cccc(/C=N\Nc2ccccc2)c1`, the growth is 42.1% in the assay on SK-MEL-2 melanoma; 59.8% in the assay with EKVX NSCLC; 74.7% in the assay with SN12C renal; 47.4% in the assay with UO-31 renal; 98.7% in the assay with TK-10 renal; 41.9% with ACHN renal. The growth is 59.9% in the assay on CAKI-1 renal, 101% with A498 renal, 59.5% with CCRF-CEM leukemia and 71.5% with MOLT-4 leukemia.

As to `C=C(C)[C@@H]1CC[C@]2(C=NCCCNCCCCNCCCN)CC[C@]3(C)[C@H](CC[C@@H]4[C@@]5(C)CCCNC(C)(C)[C@@H]5CC[C@]43C)[C@@H]12`, the growth is 132% in the assay on SK-MEL-2 melanoma; 102% with EKVX NSCLC; 91.1% in the assay on SN12C renal; 92.1% in the assay on UO-31 renal; 120% in the assay with TK-10 renal; 105% in the assay on ACHN renal. Besides, the growth in the assay on CAKI-1 renal was 80.6%; with A498 renal it was 95.6%; in the assay on CCRF-CEM leukemia, 94.4%; in the assay on MOLT-4 leukemia it was 93.4%.

Take `O=C(/C=C\c1ccc2c(c1)OCO2)/C=C/c1ccc2c(c1)OCO2`: the growth with SK-MEL-2 melanoma was 127%; with EKVX NSCLC, 82.4%; in the assay with SN12C renal it was 86.5%; with UO-31 renal it was 76.3%; with TK-10 renal, 96.1%; in the assay on ACHN renal it was 88.3%. In addition, the growth in the assay with CAKI-1 renal was 89.2%; in the assay on A498 renal it was 126%; in the assay on CCRF-CEM leukemia, 31.4%; in the assay on MOLT-4 leukemia, 35.2%.

Regarding `c1ccc2[nH]c(-c3ccc(Nc4nc(N5CCCCC5)nc(N5CCOCC5)n4)cc3)nc2c1`, the growth in the assay on SK-MEL-2 melanoma was -20.6% (active); with EKVX NSCLC, 27.7%; with SN12C renal, 52.4%; with UO-31 renal it was -37.8% (active); in the assay on TK-10 renal, 58.8%; with ACHN renal it was 22.9%. Also, the growth in the assay on CAKI-1 renal was -46.9% (active); with A498 renal it was -28.6% (active); with CCRF-CEM leukemia it was 8.74% (active); in the assay with MOLT-4 leukemia it was 13.7%.
